Measurements as given in PubChem BioAssay.

Experiments:
[1] = tested on: Human papillomavirus type 1a protein E7 (residues 44-93); experiment: small molecules binding HPV E7 44-93 – biochemical, small-molecule microarray, residues 44-93, 635 nm fluorescence, primary screen (AID 1108); conditions: fluorescence 635 nm, higher = more signal;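 note: E7 fragment applied at 1 µg/mL in TBST for 1 h at 4 C; score combines spot fluorescence with its signal to noise ratio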
[2] = hepatitis C replication reporter changes, two-sided – Huh7 cells, luciferase reporter, HCV replication inhibitor project, primary screen (AID 1109); conditions: Huh7 HCV replicon luciferase reporter, 48 h; higher = more signal;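 note: huh7 hepatoma cells harbouring a luciferase neomycin HCV replicon reporter; luciferase luminescence as measure of HCV replicon replication; test concentration not given here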
[3] = molecular target: Left-right determination factor 2 (Homo sapiens) (UniProt O00292); experiment: small molecules binding LEFTY2 protein – biochemical, small-molecule microarray, 635 nm fluorescence scan, primary screen (AID 1110); conditions: higher = more signal
[4] = molecular target: Calmodulin-1 (Homo sapiens) (UniProt P0DP23); experiment: small molecules binding calmodulin-1 with EGTA – biochemical, small-molecule microarray, Cy5-labelled CALM1, profiling panel (AID 1111); conditions: Cy5-CALM1 binding fluorescence, higher = more signal;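 note: labelled calmodulin applied in Tris saline Tween buffer holding calcium plus EGTA and DTT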
[5] = molecular target: Calmodulin-1 (Homo sapiens) (UniProt P0DP23); experiment: small molecules binding Ca-loaded calmodulin-1 – biochemical, small-molecule microarray, Cy5-labelled CALM1, plus calcium, artefact control for SMM control-protein annotation, profiling panel (AID 1112); conditions: Cy5-CALM1 binding fluorescence, higher = more signal;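 note: score merges spot fluorescence with signal to noise from triplicate slides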
[6] = probe aWnt5a binding to arrayed compounds – biochemical, biotinylated probe, 635/667 nm fluorescence, primary screen (AID 1113); conditions: small-molecule microarray, higher = more signal;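 note: score merges 667 nm fluorescence intensity with signal-to-noise per printed feature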
[7] = probe aShh binding to arrayed compounds – biochemical, biotinylated probe, 635/667 nm fluorescence, primary screen (AID 1114); conditions: small-molecule microarray, higher = more signal;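 note: probe is biotin-labelled aShh protein from a stem cell growth factor screen; measures binding of labelled protein to compounds printed on the slide; score merges feature fluorescence at 667 nm with signal-to-noise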
[8] = probe aNog binding to arrayed compounds – biochemical, biotinylated probe, 635/667 nm fluorescence, primary screen (AID 1115); conditions: small-molecule microarray, higher = more signal;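 note: probe is biotinylated aNog protein used at 0.15 µg/mL for 1 h at 4 C; z-score combines 667 nm fluorescence of each spot with its signal to noise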
[9] = molecular target: Torsin-1A-interacting protein 1 (Homo sapiens) (UniProt Q5JTV8); experiment: compound microarray binding of lysate hLAP1 – cell lysate, small-molecule microarray, COS7 lysate, 635/667 nm fluorescence, primary screen (AID 1116); conditions: 635 nm fluorescence, higher = more signal
[10] = molecular target: Alpha-bungarotoxin (Bungarus multicinctus) (UniProt P60615); experiment: compounds binding labelled alpha-BTX control protein – biochemical, small-molecule microarray, Alexa647 label, 635/667 nm fluorescence, artefact control for SMM control protein annotation, profiling panel (AID 1117); conditions: alpha-BTX-A647 binding fluorescence, higher = more signal
Alpha-bungarotoxin (Bungarus multicinctus), sequence (P60615 whole entry, looked up): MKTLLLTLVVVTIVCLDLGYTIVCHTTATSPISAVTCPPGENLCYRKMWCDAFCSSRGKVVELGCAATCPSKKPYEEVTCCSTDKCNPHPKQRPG

Left-right determination factor 2 (Homo sapiens), sequence (O00292 whole entry, looked up): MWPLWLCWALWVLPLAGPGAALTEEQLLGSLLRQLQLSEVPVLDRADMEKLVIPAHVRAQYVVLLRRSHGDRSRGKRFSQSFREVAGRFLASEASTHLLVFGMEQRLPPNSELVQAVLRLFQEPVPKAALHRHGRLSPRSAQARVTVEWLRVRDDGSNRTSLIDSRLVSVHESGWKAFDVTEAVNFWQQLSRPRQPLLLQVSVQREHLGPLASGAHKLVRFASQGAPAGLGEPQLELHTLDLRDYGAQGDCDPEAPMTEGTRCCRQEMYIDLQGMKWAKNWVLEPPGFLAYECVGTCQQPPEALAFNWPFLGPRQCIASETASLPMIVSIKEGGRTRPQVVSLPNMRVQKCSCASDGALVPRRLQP
Torsin-1A-interacting protein 1 (Homo sapiens), sequence (Q5JTV8 whole entry, looked up): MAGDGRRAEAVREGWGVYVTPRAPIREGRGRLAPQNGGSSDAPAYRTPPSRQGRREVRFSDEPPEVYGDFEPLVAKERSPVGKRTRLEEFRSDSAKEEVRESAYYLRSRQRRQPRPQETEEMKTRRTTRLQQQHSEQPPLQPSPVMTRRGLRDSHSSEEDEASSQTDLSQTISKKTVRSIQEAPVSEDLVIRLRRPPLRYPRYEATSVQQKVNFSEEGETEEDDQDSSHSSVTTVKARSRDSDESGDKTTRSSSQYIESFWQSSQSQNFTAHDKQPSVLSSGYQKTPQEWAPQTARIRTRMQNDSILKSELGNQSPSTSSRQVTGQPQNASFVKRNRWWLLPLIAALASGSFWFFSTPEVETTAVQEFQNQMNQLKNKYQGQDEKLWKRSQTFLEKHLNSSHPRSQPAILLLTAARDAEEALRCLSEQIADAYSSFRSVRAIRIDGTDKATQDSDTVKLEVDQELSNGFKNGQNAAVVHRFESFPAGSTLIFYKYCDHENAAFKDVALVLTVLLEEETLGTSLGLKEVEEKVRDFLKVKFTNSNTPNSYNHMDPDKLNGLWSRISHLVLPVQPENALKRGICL

| Structure (SMILES) | composite z-score [1] | z-score [2] | composite z-score [3] | composite z-score [4] | composite z-score [5] | composite z-score [6] | composite z-score [7] | composite z-score [8] | composite z-score [9] | composite z-score [10] |
| --- | --- | --- | --- | --- | --- | --- | --- | --- | --- | --- |
| C[N+](C)(C)CCCC[C@@H]1NC(=O)[C@@H]2C[C@H](C(=O)NCCCCCNC(=O)CS)[C@H](c3cccc(OCCO)c3)N2C1=O | 0.911 | -0.193 | 0.0926 | -0.0534 | 0.581 | -0.0478 | 0.151 | 0.0197 | -0.034 | 0.568 |
| O=C(C=C(CC(O)c1cccc(Cl)c1)OCCF)OCCF (stereo not given) | -2.46 | -0.641 | -0.492 | -0.277 | 0.896 | -0.0678 | 0.0278 | 0.0014 | 0.516 | 0.392 |
| CC(=O)NCCCC[C@@H]1NC(=O)[C@H]2C[C@@H](C(=O)NCCCCCN)[C@@H](c3cccc(OCCO)c3)N2C1=O | 0.783 | 0.572 | 0.0306 | 1.27 | 1.35 | -0.0403 | -0.0119 | -0.392 | 0.718 | 1.82 |
| CN1C(=O)C2C=CC(C(O)COCc3ccccc3)N(Nc3ccccc3)C2C1=O (stereo not given) | 0.372 | 0.74 | 0.0615 | -0.0981 | -0.57 | 0.0403 | -0.0793 | 1.03 | 0.661 | 0.347 |
| COc1cc(C(O)C2C=CC3C(=O)N(C)C(=O)C3N2NC(=O)OC(C)(C)C)cc(OC)c1OC (stereo not given) | 0.968 | -0.639 | 0.0493 | 1.34 | 0.12 | 0.343 | 0.848 | 1.6 | 0.102 | 0.312 |
| O=C1O[C@@H](c2ccccc2)[C@@H](c2ccccc2)N2[C@@H](c3ccc(O)cc3)[C@]3(C(=O)Nc4ccc(C#CC5(O)CCCCCC5)cc43)[C@@H](C(=O)N3CCN(c4ncccn4)CC3)[C@H]12 | 1.4 | -0.843 | 0.114 | 1.03 | 0.137 | -0.0721 | 0.255 | 0.146 | 1.18 | 1.21 |
| COC(=O)[C@@]1(Cc2ccc(OC)cc2)[C@H]2c3cc(C(=O)N(C)C)n(CCF)c3C[C@H]2CN1C(=O)c1ccccc1 | 0.528 | -1.83 | 0.216 | 2.13 | 1.02 | 0.027 | 0.675 | 1.82 | 1.01 | 1.79 |
| COc1ccc([Si](C)(C)[C@@H]2[C@@H](CCO)O[C@]3(C(=O)N(Cc4cccc(N5C(=O)COc6ccccc65)c4)c4ccccc43)[C@H]2C)cc1 | 0.467 | -4.83 | -0.382 | 1.06 | 0.728 | -0.063 | 0.0048 | -0.167 | -0.028 | 0.748 |
| CC(=O)NCCCC[C@@H]1NC(=O)[C@@H]2C[C@H](C(=O)NCCCC[N+](C)(C)C)[C@H](c3cccc(OCCO)c3)N2C1=O | 0.193 | -0.703 | 0.0711 | 0.601 | 0.0189 | -0.122 | -0.0643 | -0.314 | 0.714 | -0.08 |
| COc1ccc([Si](C)(C)[C@H]2[C@H](CCO)O[C@@]3(C(=O)N(Cc4cccc(N5CCOC5=O)c4)c4ccccc43)[C@@H]2C)cc1 | 1.1 | -4.39 | 0.118 | 1.4 | -0.207 | -0.101 | 0.0668 | -0.118 | -0.18 | 0.355 |
| CC(C)(C)OC(=O)CC[C@@]1(C(=O)N2CCCCC2)N=C(c2ccc(OCCCO)cc2)O[C@@H]1c1ccccc1CN=[N+]=[N-] | 1.46 | -2.36 | 0.0083 | 1.88 | 0.709 | 0.0629 | 0.199 | -0.685 | 2.04 | 2.27 |
| Cc1ccc(S[C@]2(C(=O)NCc3ccccc3)CC(=O)N(C3Cc4ccccc4C3)[C@@H]2c2ccc(CO)cc2I)cc1 | 0.241 | -1.63 | -1.53 | -0.733 | -0.0933 | -0.0896 | -0.364 | -0.0496 | -0.129 | 1.3 |
| COCC1=C([C@H](O)CCc2ccccc2)[C@H](CO)[C@@H]2C(=O)N(C)C(=O)[C@@H]2C1 | -0.121 | 0.216 | 0.394 | -0.205 | -0.783 | -0.104 | -0.164 | -0.172 | 0.478 | -0.152 |
| C#CCNS(=O)(=O)N(C)C | 0.638 | 0.119 | 0.713 | -0.157 | -0.687 | -0.096 | 0.0463 | -0.168 | 0.0976 | 0.601 |
| CCCC=C(CCC)[C@@H](NS(=O)(=O)CC)c1ccccc1 | 1.37 | -2.68 | -0.0866 | 1.37 | 0.855 | 0.0516 | 0.949 | 1.26 | 0.806 | 0.157 |
| COCCOC(=O)N1C(=O)[C@@]2(c3ccccc31)[C@H](c1ccc(OCCO)cc1)N1[C@H](c3ccccc3)[C@H](c3ccccc3)OC(=O)[C@H]1[C@@H]2C(=O)NC[C@H](O)c1ccccc1 | 1.44 | -1.95 | 0.0792 | 0.718 | 0.716 | -0.0758 | -0.141 | 0.554 | 0.839 | 1.92 |
| CN(C)CCCCNC(=O)[C@H]1C[C@H]2C(=O)N[C@@H](CCCC[N+](C)(C)C)C(=O)N2[C@H]1c1cccc(OCCO)c1 | 1.37 | -0.156 | 0.206 | 0.285 | -0.166 | -0.0792 | 0.13 | 0.0286 | 0.116 | 0.112 |
| COCCOC(=O)N1C(=O)[C@@]2(c3cc(C#CC4(O)CCCCCC4)ccc31)[C@H](C(=O)N1CCc3cc(OC)c(OC)cc3C1)[C@H]1C(=O)O[C@H](c3ccccc3)[C@H](c3ccccc3)N1[C@@H]2c1ccccc1OCCO | 1.04 | -2.18 | 1.17 | 1.02 | -0.386 | 0.205 | 0.261 | 0.0158 | 0.447 | 1.46 |
| C=C(CCCC)/C(=C/C[C@@H](OC(=O)c1ccncc1)c1ccccc1OCCO)c1cc(C(=O)OC)ccc1OC | 1.4 | -2.61 | 0.0979 | -0.154 | -0.351 | -0.0735 | -0.0626 | -0.518 | 0.603 | 1.93 |
| CCCCC(CC)C(O)C1C=CC2C(=O)NC(=O)C2N1Nc1ccccn1 (stereo not given) | 1.46 | -0.201 | 0.0645 | 1.07 | 0.431 | 0.0919 | -0.119 | 1.19 | 0.927 | 1.36 |
| CC(C)CCC[C@@H](C)[C@H]1CC[C@@]2(C)C3=C(CC[C@]12C)[C@@]1(C)CC[C@H](OC(=O)C(C)(C)C)C(C)(C)C1CC3 (stereo not given in full) | 0.506 | -0.435 | 0.502 | 0.0548 | -0.718 | -0.0792 | -0.134 | -0.705 | -0.0812 | 0.448 |
| C[C@]12C(=O)N(CCCCCO)[C@@H]3C(=O)N(c4ccc(Cl)cc4)CC=CC31O[C@@H]1/C=C\CCCOC(=O)C12 (stereo not given in full) | -1.86 | -0.381 | -1.95 | -0.811 | 1.22 | -0.23 | -0.138 | -0.125 | -0.579 | -0.797 |
| [N-]=[N+]=NCc1ccccc1C[C@]1(C(=O)NCCN2CCOCC2)N=C(c2ccc(OCCCO)cc2)O[C@H]1c1ccccc1 | 1.45 | -2.64 | -0.481 | 0.835 | -0.401 | 0.0215 | 0.131 | -0.465 | 1.46 | 1.16 |
